Calls of active or inactive are those of the source.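 How the source made its calls: active means compounds lowering luciferase light whose fitted half-effect concentration is at most twice the top tested dose; inconclusive means flat curve with 30 to 70% inhibition, or poor fit; inactive means the rest.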

This assay is described as follows: luciferase signal loss, tTA control fusion, HeLa F-luc tTA cells, dry powder, counter-screen for HIV Env fusion inhibitor project, dose response (AID 687021). The settings on record: luciferase luminescence counterscreen; series mostly up to 35 µM.
In the case of `CCOc1ccc(OCC)c(S(=O)(=O)NCc2ccncc2)c1`, the outcome was inactive.

On to `Cc1ccc(S(=O)(=O)N(C)C[C@@H]2Oc3ccc(NS(=O)(=O)c4c(C)noc4C)cc3CC(=O)N([C@H](C)CO)C[C@@H]2C)cc1`, for which the call was inactive.

`Nc1nonc1C(=O)NCCNCc1c(OCc2ccccc2F)ccc2ccccc12`: the compound was classed as inactive.

As for `CCOc1ccc(S(=O)(=O)NCc2ccccn2)cc1`, the outcome was inactive.

With `CCOc1ccc(S(=O)(=O)NCc2ccncc2)cc1OCC`, the result was inactive.

With `CC(C)(C)c1ccc(-c2noc(CCC(=O)NCC3CCCO3)n2)cc1` (centres undefined), the compound was classed as inactive.

For `Cc1ccc2c(CN3CCN(S(=O)(=O)c4ccc5c(c4)OCCO5)CC3)cc(=O)oc2c1C`, the outcome was inactive.

For the compound `C[C@@H]1CN([C@H](C)CO)C(=O)c2cccc(NS(=O)(=O)c3ccc(Cl)cc3)c2O[C@@H]1CN(C)Cc1ccc(Cl)c(Cl)c1`, the call was inactive.

Regarding `CCCOc1ccc(S(=O)(=O)NCc2ccncc2)c2ccccc12`, the compound was classed as inactive.

For `Cc1ccc(-c2nnc3ccc4c(C(F)(F)F)cc(C(F)(F)F)nc4n23)cc1`, the compound was called inactive.

`CCCC#Cc1ccc2c(c1)O[C@@H](CN(C)S(=O)(=O)c1cccc(F)c1)[C@@H](C)CN([C@H](C)CO)S2(=O)=O`: the call was inactive.

In the case of `CCOc1ccc(S(=O)(=O)NCc2ccccc2)cc1`, the compound was called inactive.

Take `Cc1ccc(S(=O)(=O)Nc2cccc3c2O[C@@H](CN(C)Cc2ccc(Cl)c(Cl)c2)[C@@H](C)CN([C@H](C)CO)C3=O)cc1`: the result was inactive.

As for `C[C@H]1CCCCO[C@@H](CN(C)Cc2ccncc2)[C@@H](C)CN([C@@H](C)CO)C(=O)c2cc(NC(=O)Nc3ccccc3)ccc2O1`, the result was inactive.

The record behind these values is PubChem BioAssay AID687021 (Broad Institute, 2013).
